Our source for the AC50 and outcome values is PubChem BioAssay (EPA / NIEHS).

Several values for one entry are separate records, joined by “and”; a condition that tells them apart may be missing. Equal entries are not always repeated. Results filed as inconclusive are left out. Some compounds were tested as several samples or in several runs, with calls that do not always agree. Activity calls are given as the source filed them. How the source made its calls: active means hit-call score of the fitted dose curve at least 0.9, where 1 is the maximum; inconclusive means response in the unintended direction; inactive means score below 0.9.

A short description of the experiment: TOX21_p53_BLA_p3_viability: Viability Assessment in the Tox21 HCT-116 p53 Agonism Beta-lactamase Assay, Phase 3 (AID 2283593).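 Further: cells exposed to compound for 16 h before reading.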 The gist of the method: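 HCT-116 cells (4000/well) rested 5 h at 37C, then got DMSO compounds by pin tool (217-fold dilution) for 16 h at 37C, 5% CO2. After the bla read, CellTiter-Glo was added and luminescence read at 30 min, room temperature.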
By AC50 is commonly meant the midpoint of the concentration-response curve, whichever way the signal moves. Consider `CC(C)(C)CC(C)(C)c1ccc(OCCOCC[N+](C)(C)Cc2ccccc2)cc1`, for which the AC50 was 60.7 µM (active) and 23 µM (active). Take `C/C=C(\C)C(=O)OCCc1ccccc1`: the molecule was called inactive.

As to `Clc1ccc(C(c2ccccc2Cl)C(Cl)Cl)cc1` (stereo not given), the half-maximal activity concentration (AC50) was 67.7 µM (active) and 31.2 µM (active). Consider `CCN(CCN)c1cccc(C)c1`, for which the molecule was called inactive. The same measure, in the same setting: in the case of `NCCNc1cccc2ccccc12` it was “inactive”.

Turning to `CCCCC(CC)COC(=O)c1ccc(O)cc1` (stereo not given), the half-maximal activity concentration (AC50) was 84.1 µM (active) and the call was inactive. With `C=C1CC[C@H](O)C/C1=C/C=C1\CCC[C@]2(C)[C@@H]([C@H](C)/C=C/[C@H](C)C(C)C)CC[C@@H]12`, the AC50 was 61.1 µM (active) and 45.8 µM (active) and 42.2 µM (active).

In the case of `Nc1ccc2c(O)cc(S(=O)(=O)O)cc2c1`, the molecule was called inactive. Take `Cc1c(OCC(F)(F)F)ccnc1CS(=O)c1nc2ccccc2[nH]1` (stereo not given): the molecule was called inactive. With `COc1ccc(CCN2CCC(Nc3nc4ccccc4n3Cc3ccc(F)cc3)CC2)cc1`, the half-maximal activity concentration (AC50) is 15.2 µM (active) and the outcome was inactive. As to `Oc1c(Cl)cc(Cl)c(Cl)c1Cc1c(O)c(Cl)cc(Cl)c1Cl`, the AC50 is 39.9 µM (active) and 568 nM (active); the outcome was inactive. `CN(C)CCOc1ccc(/C(=C(/CCCl)c2ccccc2)c2ccccc2)cc1`: the AC50 was 66.3 µM (active) and the molecule was called inactive.

In the case of `CC1CC(O)CC(C)(C)C1` (stereo not given), the call was inactive. In the case of `C=C(C)C(=O)OCC(CC)(COC(=O)C(=C)C)COC(=O)C(=C)C`, the molecule was called inactive. The same measure, in the same setting: in the case of `CCCC1O[C@@H]2C[C@H]3[C@@H]4CCC5=CC(=O)C=C[C@]5(C)[C@H]4[C@@H](O)C[C@]3(C)[C@]2(C(=O)CO)O1` (stereo not given in full) it was “inactive”. For `CC(=O)Nc1ccc(C(=O)CCl)cc1`, the call was inactive.
